Measured values from PubChem BioAssay.
Results filed as inconclusive are left out. Calls of active or inactive are those of the source.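 Rule for the calls, unless noted: active = binding below the plate cutoff, the plate median minus 3 SD, with a reading above zero; inconclusive = below the plate cutoff but reading exactly zero; inactive = the rest.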

How the values were obtained:
[1] = yeast TOR pathway RPL19A-GFP modulators, primary screen, cell-based, S. cerevisiae, multiplex flow cytometry (AID 1862; in the data active = percent of DMSO control GFP below about 86%;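 note: lower values mimic rapamycin by blocking the RPL19A rise seen in DMSO cells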); conditions: S. cerevisiae RPL19A-GFP strain, flow cytometry fluorescence, 3 h; at 10 µM; stronger effect = lower value
[2] = modulators of MEP2-GFP levels in yeast, primary screen, S. cerevisiae, multiplex flow cytometry (AID 1867;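 active = GFP response, as percent of the DMSO control, above the screen-wide mean plus 3 SD, about 139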;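 note: median GFP channel fluorescence of barcode-gated MEP2-GFP cells measured by flow cytometry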); conditions: S. cerevisiae MEP2-GFP strain, 3 h, at 10 µM, stronger effect = higher value, 100% means same as DMSO wells
[3] = modulators of CIT2-GFP expression in yeast, primary screen, S. cerevisiae, GFP fusion, multiplex flow cytometry (AID 1870;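 active = percent response above a set limit, the screen-wide mean plus 3 SD, cut at about 130% in these data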;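 note: barcoded CIT2-GFP strain pooled with four other GFP strains with rapamycin as positive control; median GFP fluorescence per well over plate mean of DMSO wells so 100% = DMSO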); conditions: 3 h, at 10 µM, stronger effect = higher value
[4] = modulators of LAP4-GFP expression in yeast, primary screen, S. cerevisiae, multiplex flow cytometry (AID 1873;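 active = GFP signal, as percent of the solvent control, above the screen mean plus 3 SD, about 149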); conditions: 3 h, at 10 µM, stronger effect = higher value
[5] = modulators of AGP1-GFP expression in yeast TOR pathway, primary screen, cell-based, multiplex flow cytometry, S. cerevisiae (AID 1887;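 active = GFP signal above the screen-wide mean plus 3 SD, that is over about 124.5% of the solvent control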;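 note: AGP1-GFP fusion strain of S. cerevisiae within a five-strain barcoded multiplex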); conditions: 3 h, at 10 µM, stronger effect = higher value
[6] = inhibitors of CD8+ T cell-vesicle binding, pilot screen, LFA-1/ICAM-1 modulator project, MLPCN validation set, flow cytometry (AID 2523;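 active = response below a set limit, under 55% cells CD8-positive and vesicle-bound, and CD8 cells' 90th-percentile brightness under 279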;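 for vesicle binding response: mean PE anti-B7-1 fluorescence of CD8+ cells relative to row control; 100% = QL9-loaded vesicles with DMSO vehicle in the same plate row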); conditions: 2C mouse CD8+ T cells, at 7 µM, stronger effect = lower value; double positive events: measured here: CD8+/vesicle+ event percentage
[7] = molecular target: Integrin beta-1 (Homo sapiens) + Integrin alpha-4 (Homo sapiens) (UniProt P13612+P05556); experiment: inhibition of HUTS-21 binding to VLA-4, pilot screen, VLA-4 allosteric modulator project, U937 cells, HUTS-21 mAb, flow cytometry, validation set (AID 2674;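 active = inhibition above 50%, about 3 SD of the validation set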;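 note: antibody binding induced by the VLA-4 ligand LDV present at three times its Kd; 0% = LDV ligand with antibody and no compound and 100% = antibody without LDV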); conditions: HUTS-21 LIBS mAb binding, at 6.7 µM, stronger effect = higher value, binding induced by LDV ligand
Sequence of Integrin beta-1 (Homo sapiens) + Integrin alpha-4 (Homo sapiens) (P05556 whole entry, looked up): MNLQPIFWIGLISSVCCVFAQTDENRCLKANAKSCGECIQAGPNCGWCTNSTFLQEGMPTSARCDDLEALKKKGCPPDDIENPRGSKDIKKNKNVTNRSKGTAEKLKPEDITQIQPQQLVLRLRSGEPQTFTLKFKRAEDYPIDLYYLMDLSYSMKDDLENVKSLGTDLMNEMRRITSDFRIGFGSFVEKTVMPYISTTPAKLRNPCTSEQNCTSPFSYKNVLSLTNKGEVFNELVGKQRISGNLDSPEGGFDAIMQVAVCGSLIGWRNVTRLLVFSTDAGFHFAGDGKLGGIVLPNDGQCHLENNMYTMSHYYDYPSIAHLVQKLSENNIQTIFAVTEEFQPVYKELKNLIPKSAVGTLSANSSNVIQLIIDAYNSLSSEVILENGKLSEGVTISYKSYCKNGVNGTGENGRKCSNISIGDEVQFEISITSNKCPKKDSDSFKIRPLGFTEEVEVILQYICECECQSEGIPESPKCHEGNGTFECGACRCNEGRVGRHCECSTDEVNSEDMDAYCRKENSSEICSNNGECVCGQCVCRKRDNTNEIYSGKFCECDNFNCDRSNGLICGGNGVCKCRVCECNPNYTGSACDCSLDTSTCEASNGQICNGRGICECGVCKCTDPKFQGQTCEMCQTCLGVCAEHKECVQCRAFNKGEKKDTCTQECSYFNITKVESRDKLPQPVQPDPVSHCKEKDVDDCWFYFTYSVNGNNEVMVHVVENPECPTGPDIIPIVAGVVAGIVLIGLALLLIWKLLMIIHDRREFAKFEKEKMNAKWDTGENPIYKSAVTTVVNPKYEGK
Sequence of Integrin beta-1 (Homo sapiens) + Integrin alpha-4 (Homo sapiens) (P13612 whole entry, looked up): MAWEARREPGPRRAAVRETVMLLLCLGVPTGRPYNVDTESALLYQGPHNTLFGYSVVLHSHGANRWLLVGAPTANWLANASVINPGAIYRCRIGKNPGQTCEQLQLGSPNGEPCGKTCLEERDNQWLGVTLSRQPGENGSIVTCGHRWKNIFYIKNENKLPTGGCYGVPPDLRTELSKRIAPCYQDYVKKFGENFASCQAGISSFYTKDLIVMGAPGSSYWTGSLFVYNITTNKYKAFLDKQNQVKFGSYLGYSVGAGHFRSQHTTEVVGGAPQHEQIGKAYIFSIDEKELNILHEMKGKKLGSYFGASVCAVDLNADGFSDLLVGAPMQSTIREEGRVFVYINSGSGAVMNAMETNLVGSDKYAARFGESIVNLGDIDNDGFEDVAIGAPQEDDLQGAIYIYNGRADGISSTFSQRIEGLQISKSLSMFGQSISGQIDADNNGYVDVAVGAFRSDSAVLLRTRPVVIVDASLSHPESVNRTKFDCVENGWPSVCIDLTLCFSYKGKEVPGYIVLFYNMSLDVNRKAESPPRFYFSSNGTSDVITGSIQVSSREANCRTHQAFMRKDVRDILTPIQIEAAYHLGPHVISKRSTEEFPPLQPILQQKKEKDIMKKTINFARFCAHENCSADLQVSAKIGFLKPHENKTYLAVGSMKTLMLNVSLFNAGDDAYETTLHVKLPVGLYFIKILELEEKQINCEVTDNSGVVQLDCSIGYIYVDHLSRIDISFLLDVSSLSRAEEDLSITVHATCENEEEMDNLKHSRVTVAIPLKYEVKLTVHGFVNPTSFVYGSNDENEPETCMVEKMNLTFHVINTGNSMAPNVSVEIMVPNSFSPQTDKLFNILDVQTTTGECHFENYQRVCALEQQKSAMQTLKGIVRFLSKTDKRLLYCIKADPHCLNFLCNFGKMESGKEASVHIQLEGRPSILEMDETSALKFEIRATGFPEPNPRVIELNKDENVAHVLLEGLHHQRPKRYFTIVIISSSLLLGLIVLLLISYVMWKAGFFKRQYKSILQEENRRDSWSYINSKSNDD

[8] = superoxide lowering in aged yeast cells, pilot screen, validation compound set (AID 2706;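 active = superoxide response below 65% of plate, a cut near 3 SD across the whole screen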;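 note: yeast exposed to compound for one week at 30 degrees C before staining; 100% = mean of all compound wells on the same plate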); conditions: S. cerevisiae aging, superoxide DHE fluorescence; at 10 µM, stronger effect = lower value
[9] = molecular target: Beta-adrenergic receptor kinase 1 (Homo sapiens) (UniProt P25098); experiment: GRK2 binders displacing RNA aptamer, biochemical, validation, human GRK2, bead flow cytometry (AID 488806;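 active = aptamer binding inhibition above 30%, about 3 SD of noise from non-fluorescent compounds; inactive = inhibition at or below 30%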); conditions: bead-bound GRK2, FAM-aptamer displacement, at 10 µM, stronger effect = higher value
Sequence of Beta-adrenergic receptor kinase 1 (Homo sapiens) (P25098 whole entry, looked up): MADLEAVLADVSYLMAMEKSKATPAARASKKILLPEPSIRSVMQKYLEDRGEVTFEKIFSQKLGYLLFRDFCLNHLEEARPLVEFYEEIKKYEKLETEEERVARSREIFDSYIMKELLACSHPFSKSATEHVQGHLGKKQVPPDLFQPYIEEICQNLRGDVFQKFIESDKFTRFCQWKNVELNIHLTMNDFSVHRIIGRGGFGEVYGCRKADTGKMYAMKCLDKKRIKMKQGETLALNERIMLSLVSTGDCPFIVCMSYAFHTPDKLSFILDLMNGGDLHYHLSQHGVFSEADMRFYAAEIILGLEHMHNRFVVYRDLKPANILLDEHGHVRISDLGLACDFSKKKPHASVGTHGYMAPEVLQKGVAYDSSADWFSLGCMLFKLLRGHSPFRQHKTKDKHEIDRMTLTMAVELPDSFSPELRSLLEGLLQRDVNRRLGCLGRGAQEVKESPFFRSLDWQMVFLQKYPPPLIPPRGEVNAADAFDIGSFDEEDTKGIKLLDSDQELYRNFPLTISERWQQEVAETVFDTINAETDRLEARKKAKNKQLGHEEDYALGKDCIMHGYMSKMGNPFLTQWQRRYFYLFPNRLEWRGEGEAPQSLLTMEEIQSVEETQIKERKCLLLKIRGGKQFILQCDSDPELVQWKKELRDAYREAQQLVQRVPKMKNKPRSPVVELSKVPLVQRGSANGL

[10] = molecular target: AP-2 complex subunit beta (Homo sapiens) (UniProt P63010); experiment: inhibitors of arrestin peptide binding to AP2, pilot screen, biochemical, validation set, GST-AP2 beads, flow cytometry (AID 504541;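 active = inhibition above 54%, about 3 SD of non-fluorescent compounds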;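 note: AP2 carries R879A mutation and is captured from E. coli lysate; bead-bound FITC arrestin peptide fluorescence measuring arrestin peptide binding to AP2; 0% = DMSO wells and 100% = excess unlabeled arrestin peptide control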); conditions: FITC arrestin peptide, at 10 µM, stronger effect = higher value, AP2 beta2 appendage fragment, R879A mutant
Sequence of AP-2 complex subunit beta (Homo sapiens) (P63010 whole entry, looked up, the tested form may be a part, one chain of several): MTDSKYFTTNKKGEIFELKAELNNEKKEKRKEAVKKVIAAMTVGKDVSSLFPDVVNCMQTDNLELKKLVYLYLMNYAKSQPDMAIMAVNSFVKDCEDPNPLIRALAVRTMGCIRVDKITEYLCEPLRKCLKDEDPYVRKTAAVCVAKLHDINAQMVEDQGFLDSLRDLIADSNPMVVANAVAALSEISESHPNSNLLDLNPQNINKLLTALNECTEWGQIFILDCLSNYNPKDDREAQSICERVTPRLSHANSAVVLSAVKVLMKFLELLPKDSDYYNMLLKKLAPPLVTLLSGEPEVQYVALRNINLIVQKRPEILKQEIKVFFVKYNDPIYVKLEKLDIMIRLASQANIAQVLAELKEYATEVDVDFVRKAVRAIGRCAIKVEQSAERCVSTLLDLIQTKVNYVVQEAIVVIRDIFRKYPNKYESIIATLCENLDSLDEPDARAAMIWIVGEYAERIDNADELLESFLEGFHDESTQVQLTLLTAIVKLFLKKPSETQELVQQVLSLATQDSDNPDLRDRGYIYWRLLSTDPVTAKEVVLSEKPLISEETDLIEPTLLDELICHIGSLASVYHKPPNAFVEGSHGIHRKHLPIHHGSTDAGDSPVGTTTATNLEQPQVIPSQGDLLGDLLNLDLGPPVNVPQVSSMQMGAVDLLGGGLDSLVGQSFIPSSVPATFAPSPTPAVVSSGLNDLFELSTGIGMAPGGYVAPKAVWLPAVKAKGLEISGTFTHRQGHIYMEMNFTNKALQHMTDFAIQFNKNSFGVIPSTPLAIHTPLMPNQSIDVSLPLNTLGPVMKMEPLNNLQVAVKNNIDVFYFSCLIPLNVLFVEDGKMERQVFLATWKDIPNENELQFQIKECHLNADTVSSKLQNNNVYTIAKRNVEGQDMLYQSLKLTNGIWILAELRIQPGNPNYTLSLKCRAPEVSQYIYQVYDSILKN

[11] = yeast V-ATPase proton transport modulators, S. cerevisiae, pHLuorin, HTS validation (AID 504600; in the data active = response above about 15%;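 note: plate controls were DMSO for no effect and reference compound for full effect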); conditions: S. cerevisiae pHLuorin cytosolic pH, at 10 µM, stronger effect = higher value
[12] = test system: anti-desmoglein-3 scFv antibody binding to human DSG3; experiment: inhibitors of anti-DSG3 scFv binding to DSG3, pilot screen, biochemical, validation compound set, bead-based, flow cytometry (AID 588368); conditions: Protein G beads, DSG3-Fc, scFv-GFP binding, at 10 µM, stronger effect = lower value;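 note: signal is the median channel fluorescence of bead-bound GFP antibody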
[13] = inhibitors of fungal efflux pumps CDR1, CDR2, MDR1, pilot screen, validation compound set, multiplex, phenotypic (AID 588506;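 active = efflux inhibition above 0.42, the validation set average plus 4 SD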;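 note: Nile Red retained in cells so higher fluorescence means more efflux inhibition; 0 = negative control wells and 1 = enniatin B 25 µM full block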); conditions: S. cerevisiae pump-expressing triplex, Nile Red efflux flow cytometry; at 10 µM; stronger effect = higher value; the pumps come from Candida albicans
[14] = molecular target: ATP-binding cassette sub-family B member 6 (Homo sapiens) (UniProt Q9NP58); experiment: ABCB6 transporter inhibitors, pilot screen, K562-ABCB6 cells, flow cytometry, validation set (AID 588550;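 active = inhibition above the screen-wide mean plus 3 SD, about 51%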;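 note: 0% = DMSO wells and 100% = benzethonium chloride 70 µM positive control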); conditions: K562-ABCB6 porphyrin accumulation, 1 h, at 10 µM, stronger effect = higher value
Sequence of ATP-binding cassette sub-family B member 6 (Homo sapiens) (Q9NP58 whole entry, looked up): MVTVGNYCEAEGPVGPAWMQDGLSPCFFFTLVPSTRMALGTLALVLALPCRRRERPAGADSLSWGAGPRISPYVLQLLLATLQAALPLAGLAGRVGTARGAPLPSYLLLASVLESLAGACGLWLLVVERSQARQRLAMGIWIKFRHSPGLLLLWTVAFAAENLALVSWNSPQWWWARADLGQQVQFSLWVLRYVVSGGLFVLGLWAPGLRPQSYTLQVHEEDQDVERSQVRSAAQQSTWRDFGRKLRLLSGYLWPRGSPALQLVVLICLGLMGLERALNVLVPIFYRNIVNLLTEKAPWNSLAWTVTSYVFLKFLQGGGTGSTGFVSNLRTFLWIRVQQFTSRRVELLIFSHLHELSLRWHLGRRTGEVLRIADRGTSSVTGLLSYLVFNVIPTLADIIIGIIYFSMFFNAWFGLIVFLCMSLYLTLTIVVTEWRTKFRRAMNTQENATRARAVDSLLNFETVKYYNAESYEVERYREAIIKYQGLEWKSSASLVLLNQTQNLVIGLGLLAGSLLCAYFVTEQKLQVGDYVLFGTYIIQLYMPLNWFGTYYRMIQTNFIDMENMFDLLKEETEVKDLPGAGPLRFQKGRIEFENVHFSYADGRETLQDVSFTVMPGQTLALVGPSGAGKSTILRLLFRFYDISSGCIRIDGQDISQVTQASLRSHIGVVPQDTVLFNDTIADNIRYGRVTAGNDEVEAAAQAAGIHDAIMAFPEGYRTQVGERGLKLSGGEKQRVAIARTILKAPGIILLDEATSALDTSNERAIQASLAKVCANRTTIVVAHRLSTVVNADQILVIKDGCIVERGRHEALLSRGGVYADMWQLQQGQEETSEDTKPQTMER

[15] = promoters of myeloid differentiation in arrested cells, primary screen, cell-based, GFP/MAC1 double positive, flow cytometry, validation set (AID 588685;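 active = differentiation response of at least 50%, scaled between solvent and reference control, from cells with both markers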;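 note: compound exposure lasts four days before antibody staining and flow analysis; 0% = DMSO wells and 100% = 5 µM fulvestrant positive control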); conditions: ER-HoxA9 marrow cells, stronger effect = higher value, normalized: vehicle 0, fulvestrant 100

## C#C[C@]1(O)CC[C@H]2[C@@H]3CCC4=C(CCC(=O)C4)[C@H]3CC[C@@]21C
[1]
  percent of DMSO control GFP: 97.1% (inactive)
[2]
  GFP response vs DMSO: 92.8% (inactive)
[3]
  percent response of DMSO control: 94.9% (inactive)
[4]
  GFP response vs DMSO: 129% (inactive)
[5]
  GFP response, % of DMSO: 98.7% (inactive)
[6]
  double positive events: 55.6%
  vesicle binding response: 188% (inactive)
[7]
  inhibition: 2.56% (inactive)
[8]
  superoxide response (% of plate): 95.1% (inactive)
[9]
  aptamer binding inhibition: 2% (inactive)
[10]
  inhibition: 1.1% (inactive)
[11]
  response: 5.28% (inactive)
[12]
  binding (% of control): 102% (inactive)
[13]
  efflux inhibition (fraction of control): -0.2 (inactive)
[14]
  inhibition: 7% (inactive)
[15]
  differentiation response: -0.2% (inactive)

## CC(=O)O[C@H]1C(=O)[C@@]2(C)[C@H]([C@H](OC(=O)c3ccccc3)[C@]3(O)C[C@H](OC(=O)[C@H](O)C(NC(=O)c4ccccc4)c4ccccc4)C(C)=C1C3(C)C)[C@]1(OC(C)=O)CO[C@@H]1C[C@@H]2O (stereo not given in full)
[1]
  percent of DMSO control GFP: 106% (inactive)
[2]
  GFP response vs DMSO: 99.9% (inactive)
[3]
  percent response of DMSO control: 103% (inactive)
[4]
  GFP response vs DMSO: 90.3% (inactive)
[5]
  GFP response, % of DMSO: 97.3% (inactive)
[6]
  double positive events: 55.6%
  vesicle binding response: 162% (inactive)
[7]
  inhibition: 5.36% (inactive)
[8]
  superoxide response (% of plate): 99% (inactive)
[9]
  aptamer binding inhibition: 3% (inactive)
[10]
  inhibition: 2.22% (inactive)
[11]
  response: -2.34% (inactive)
[12]
  binding (% of control): 94.6% (inactive)
[13]
  efflux inhibition (fraction of control): 0.63 (active)
[14]
  inhibition: 7% (inactive)
[15]
  differentiation response: 9.49% (inactive)

## CC(=O)O[C@H]1CSC[C@H]1NC(=O)c1ccccc1
[1]
  percent of DMSO control GFP: 101% (inactive)
[2]
  GFP response vs DMSO: 91.8% (inactive)
[3]
  percent response of DMSO control: 106% (inactive)
[4]
  GFP response vs DMSO: 102% (inactive)
[5]
  GFP response, % of DMSO: 101% (inactive)
[6]
  double positive events: 60.9%
  vesicle binding response: 233% (inactive)
[7]
  inhibition: -7.7% (inactive)
[8]
  superoxide response (% of plate): 104% (inactive)
[9]
  aptamer binding inhibition: -6% (inactive)
[10]
  inhibition: -16.1% (inactive)
[11]
  response: -9.38% (inactive)
[12]
  binding (% of control): 102% (inactive)
[13]
  efflux inhibition (fraction of control): -0.28 (inactive)
[14]
  inhibition: 12% (inactive)
[15]
  differentiation response: -13.1% (inactive)

## CCN(CC)CCNc1ccc(CO)c2sc3ccccc3c(=O)c12
[1]
  percent of DMSO control GFP: 104% (inactive)
[2]
  GFP response vs DMSO: 109% (inactive)
[3]
  percent response of DMSO control: 112% (inactive)
[4]
  GFP response vs DMSO: 112% (inactive)
[5]
  GFP response, % of DMSO: 103% (inactive)
[6]
  double positive events: 47.8%
  vesicle binding response: 231% (inactive)
[7]
  inhibition: 21.2% (inactive)
[8]
  superoxide response (% of plate): 109% (inactive)
[9]
  aptamer binding inhibition: -5% (inactive)
[10]
  inhibition: -0.76% (inactive)
[11]
  response: 2.76% (inactive)
[12]
  binding (% of control): 120% (inactive)
[13]
  efflux inhibition (fraction of control): -0.39 (inactive)
[14]
  inhibition: 8% (inactive)
[15]
  differentiation response: -8.27% (inactive)

## COC(=O)c1cc(OC)c(OC)c(OC)c1[N+](=O)[O-]
[1]
  percent of DMSO control GFP: 103% (inactive)
[2]
  GFP response vs DMSO: 97.9% (inactive)
[3]
  percent response of DMSO control: 107% (inactive)
[4]
  GFP response vs DMSO: 108% (inactive)
[5]
  GFP response, % of DMSO: 105% (inactive)
[6]
  double positive events: 58.1%
  vesicle binding response: 186% (inactive)
[7]
  inhibition: -0.24% (inactive)
[8]
  superoxide response (% of plate): 107% (inactive)
[9]
  aptamer binding inhibition: 4% (inactive)
[10]
  inhibition: -11.6% (inactive)
[11]
  response: 39.5% (active)
[12]
  binding (% of control): 99% (inactive)
[13]
  efflux inhibition (fraction of control): 0.14 (inactive)
[14]
  inhibition: 3% (inactive)
[15]
  differentiation response: -21.2% (inactive)

## CC1=CC(C)(C)N2C(=O)C3(NCCc4c3[nH]c3ccccc43)c3cc(C)cc1c32 (stereo not given)
[1]
  percent of DMSO control GFP: 103% (inactive)
[2]
  GFP response vs DMSO: 98.9% (inactive)
[3]
  percent response of DMSO control: 99.8% (inactive)
[4]
  GFP response vs DMSO: 82.3% (inactive)
[5]
  GFP response, % of DMSO: 93.6% (inactive)
[6]
  double positive events: 63%
  vesicle binding response: 162% (inactive)
[7]
  inhibition: 22.1% (inactive)
[8]
  superoxide response (% of plate): 97.3% (inactive)
[9]
  aptamer binding inhibition: -3% (inactive)
[10]
  inhibition: -4.18% (inactive)
[11]
  response: 3.88% (inactive)
[12]
  binding (% of control): 104% (inactive)
[13]
  efflux inhibition (fraction of control): 0.41 (inactive)
[14]
  inhibition: 4% (inactive)
[15]
  differentiation response: -5.05% (inactive)

## COc1ccc2[nH]c3c(c2c1)CCn1c-3nc2ccccc2c1=O
[1]
  percent of DMSO control GFP: 101% (inactive)
[2]
  GFP response vs DMSO: 105% (inactive)
[3]
  percent response of DMSO control: 104% (inactive)
[4]
  GFP response vs DMSO: 116% (inactive)
[5]
  GFP response, % of DMSO: 101% (inactive)
[6]
  double positive events: 48.2%
  vesicle binding response: 168% (inactive)
[7]
  inhibition: 2.56% (inactive)
[8]
  superoxide response (% of plate): 95.3% (inactive)
[9]
  aptamer binding inhibition: -2% (inactive)
[10]
  inhibition: 10.7% (inactive)
[11]
  response: 11.4% (inactive)
[12]
  binding (% of control): 97.2% (inactive)
[13]
  efflux inhibition (fraction of control): -0.12 (inactive)
[14]
  inhibition: 7% (inactive)
[15]
  differentiation response: 0% (inactive)

## CN(C)CCC(c1ccc(Br)cc1)c1ccccn1 (stereo not given)
[1]
  percent of DMSO control GFP: 103% (inactive)
[2]
  GFP response vs DMSO: 101% (inactive)
[3]
  percent response of DMSO control: 94.9% (inactive)
[4]
  GFP response vs DMSO: 97.4% (inactive)
[5]
  GFP response, % of DMSO: 100% (inactive)
[6]
  double positive events: 56.9%
  vesicle binding response: 182% (inactive)
[7]
  inhibition: 36.1% (inactive)
[8]
  superoxide response (% of plate): 106% (inactive)
[9]
  aptamer binding inhibition: 2% (inactive)
[10]
  inhibition: -4.8% (inactive)
[11]
  response: 2.41% (inactive)
[12]
  binding (% of control): 103% (inactive)
[13]
  efflux inhibition (fraction of control): 0.18 (inactive)
[14]
  inhibition: 12% (inactive)
[15]
  differentiation response: -1.82% (inactive)

## CCOc1cccc(N2C(=O)CC(N(CCc3ccc(OC)c(OC)c3)C(=O)CC)C2=O)c1 (stereo not given)
[1]
  percent of DMSO control GFP: 101% (inactive)
[2]
  GFP response vs DMSO: 105% (inactive)
[3]
  percent response of DMSO control: 104% (inactive)
[4]
  GFP response vs DMSO: 98.4% (inactive)
[5]
  GFP response, % of DMSO: 100% (inactive)
[6]
  double positive events: 59.7%
  vesicle binding response: 184% (inactive)
[7]
  inhibition: 0% (inactive)
[8]
  superoxide response (% of plate): 94% (inactive)
[9]
  aptamer binding inhibition: 2% (inactive)
[10]
  inhibition: 27.3% (inactive)
[11]
  response: -1.88% (inactive)
[12]
  binding (% of control): 100% (inactive)
[13]
  efflux inhibition (fraction of control): -0.2 (inactive)
[14]
  inhibition: 5% (inactive)
[15]
  differentiation response: -18% (inactive)

## CC1(C)c2ccccc2N2CC(=O)N(CC(N)=O)C21C (stereo not given)
[1]
  percent of DMSO control GFP: 103% (inactive)
[2]
  GFP response vs DMSO: 99.9% (inactive)
[3]
  percent response of DMSO control: 103% (inactive)
[4]
  GFP response vs DMSO: 109% (inactive)
[5]
  GFP response, % of DMSO: 105% (inactive)
[6]
  double positive events: 61.8%
  vesicle binding response: 243% (inactive)
[7]
  inhibition: -5.84% (inactive)
[8]
  superoxide response (% of plate): 108% (inactive)
[9]
  aptamer binding inhibition: 3% (inactive)
[10]
  inhibition: -1.94% (inactive)
[11]
  response: 3.96% (inactive)
[12]
  binding (% of control): 97.8% (inactive)
[13]
  efflux inhibition (fraction of control): -0.35 (inactive)
[14]
  inhibition: 11% (inactive)
[15]
  differentiation response: -21.2% (inactive)
